# From PubChem BioAssay
# Active and inactive are the calls of the source.
# How the values were obtained:
# [1] = optical density shifts of acrAB sulA E. coli – strain DRC41, OD650, 48 h, E. coli filamentation inducer project, primary screen (AID 1152); conditions: higher = more signal, called active from +8 up or from −8 down;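 further: E. coli MC1000 strain DRC41 lacking acrAB efflux pump and sulA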
# [2] = probe aLefty1 binding on compound microarray – biochemical, small-molecule microarray, 635/667 nm fluorescence, primary screen (AID 1153); conditions: higher = more signal;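 further: score merges spot fluorescence with signal-to-noise ratio from the scanned slide images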
# [3] = plasmodial surface anion channel blockers, osmotic lysis – cell-based, P. falciparum Indochina, OD700, 1 h, primary screen (AID 1154); conditions: P. falciparum Indochina infected RBC osmotic lysis, higher = more signal, called active from +8 up or from −8 down
# [4] = plasmodial surface anion channel blockers, osmotic lysis – cell-based, P. falciparum Indochina, OD700, 2 h, primary screen (AID 1155);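 further: lysis reports solute entry through the parasite surface anion channel PSAC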; conditions: P. falciparum Indochina infected erythrocytes, higher = more signal, called active from +8 up or from −8 down
# [5] = changes in parasitized red cell lysis, either direction – P. falciparum Indochina, OD700, 3 h, PSAC antagonist project, primary screen (AID 1156); conditions: P. falciparum-infected erythrocytes, osmotic lysis, higher = more signal, called active from +8 up or from −8 down
# [6] = plasmodial surface anion channel blockers, osmotic lysis – cell-based, P. falciparum Indochina, OD700, 18 h, primary screen (AID 1157); conditions: P. falciparum Indochina infected erythrocytes, osmotic lysis OD700, 18 h; higher = more signal, called active from +8 up or from −8 down
# [7] = S6 kinase pathway phospho-S6 level changes – cell-based, A549, cytoblot, luminescence, serum-stimulated, primary screen (AID 1158); conditions: 5 h, higher = more signal;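 further: serum-stimulated A549 lung adenocarcinoma cells; signal is phosphorylated S6 detected by cytoblot immunostaining with HRP secondary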
# [8] = target: NADPH oxidase 2 (Homo sapiens) (UniProt P04839); assay: compounds shifting NOX2 Amplex Red fluorescence – cell-based, HEK293-NOX2, PMA-stimulated, NOX inhibitor project, primary screen (AID 1159); conditions: 45 min, higher = more signal, called active from +8 up or from −8 down; further: test concentration not given here
# [9] = target: NADPH oxidase 4 (Homo sapiens) (UniProt Q9NPH5); assay: compounds shifting NOX4 Amplex Red fluorescence – cell-based, HEK293-NOX4, tetracycline-induced, NOX inhibitor project, primary screen (AID 1160); conditions: HEK293-NOX4, Amplex Red H2O2 fluorescence, 45 min; higher = more signal, called active from +8 up or from −8 down
# [10] = target: NADPH oxidase 5 (Homo sapiens) (UniProt Q96PH1); assay: compounds shifting NOX5 Amplex Red fluorescence – cell-based, HEK293-NOX5, NOX inhibitor project, primary screen (AID 1161); conditions: HEK293-NOX5, ionomycin, 45 min, higher = more signal
# Chain of NADPH oxidase 5 (Homo sapiens) (Q96PH1 whole entry, looked up): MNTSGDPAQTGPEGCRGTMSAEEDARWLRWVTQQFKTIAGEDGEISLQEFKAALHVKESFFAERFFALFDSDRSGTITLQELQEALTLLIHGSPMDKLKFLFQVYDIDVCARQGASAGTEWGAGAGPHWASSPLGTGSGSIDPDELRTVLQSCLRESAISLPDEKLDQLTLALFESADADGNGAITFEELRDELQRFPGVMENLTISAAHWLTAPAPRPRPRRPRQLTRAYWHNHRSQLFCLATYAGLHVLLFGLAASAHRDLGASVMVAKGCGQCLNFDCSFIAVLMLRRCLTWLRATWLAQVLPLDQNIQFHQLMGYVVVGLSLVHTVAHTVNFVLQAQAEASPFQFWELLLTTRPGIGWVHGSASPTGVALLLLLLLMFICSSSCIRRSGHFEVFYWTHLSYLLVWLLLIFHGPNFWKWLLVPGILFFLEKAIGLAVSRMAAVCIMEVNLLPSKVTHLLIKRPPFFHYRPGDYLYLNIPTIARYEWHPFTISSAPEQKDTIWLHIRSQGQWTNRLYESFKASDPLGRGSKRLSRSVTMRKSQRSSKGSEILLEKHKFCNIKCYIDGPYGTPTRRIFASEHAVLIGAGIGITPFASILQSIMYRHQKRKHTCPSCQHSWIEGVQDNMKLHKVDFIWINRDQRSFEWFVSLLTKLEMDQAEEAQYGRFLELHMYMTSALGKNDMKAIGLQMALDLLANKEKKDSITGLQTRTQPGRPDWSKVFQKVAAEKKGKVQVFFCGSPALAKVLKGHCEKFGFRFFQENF
# Chain of NADPH oxidase 2 (Homo sapiens) (P04839 whole entry, looked up): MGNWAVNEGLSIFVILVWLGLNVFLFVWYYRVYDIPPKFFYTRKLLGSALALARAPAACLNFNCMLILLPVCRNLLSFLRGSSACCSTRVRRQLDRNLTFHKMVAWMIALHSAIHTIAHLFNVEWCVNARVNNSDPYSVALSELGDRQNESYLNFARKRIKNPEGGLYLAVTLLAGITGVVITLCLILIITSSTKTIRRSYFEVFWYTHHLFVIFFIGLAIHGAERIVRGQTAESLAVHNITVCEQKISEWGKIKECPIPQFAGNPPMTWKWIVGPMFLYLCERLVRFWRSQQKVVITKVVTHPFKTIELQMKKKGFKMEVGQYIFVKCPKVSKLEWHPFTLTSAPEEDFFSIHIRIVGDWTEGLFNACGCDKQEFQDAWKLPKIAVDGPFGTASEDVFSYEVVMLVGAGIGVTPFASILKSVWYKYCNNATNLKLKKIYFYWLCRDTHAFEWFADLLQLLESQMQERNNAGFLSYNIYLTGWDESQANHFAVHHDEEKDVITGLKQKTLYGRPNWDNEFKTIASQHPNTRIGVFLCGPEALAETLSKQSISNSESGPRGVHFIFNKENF
# Chain of NADPH oxidase 4 (Homo sapiens) (Q9NPH5 whole entry, looked up): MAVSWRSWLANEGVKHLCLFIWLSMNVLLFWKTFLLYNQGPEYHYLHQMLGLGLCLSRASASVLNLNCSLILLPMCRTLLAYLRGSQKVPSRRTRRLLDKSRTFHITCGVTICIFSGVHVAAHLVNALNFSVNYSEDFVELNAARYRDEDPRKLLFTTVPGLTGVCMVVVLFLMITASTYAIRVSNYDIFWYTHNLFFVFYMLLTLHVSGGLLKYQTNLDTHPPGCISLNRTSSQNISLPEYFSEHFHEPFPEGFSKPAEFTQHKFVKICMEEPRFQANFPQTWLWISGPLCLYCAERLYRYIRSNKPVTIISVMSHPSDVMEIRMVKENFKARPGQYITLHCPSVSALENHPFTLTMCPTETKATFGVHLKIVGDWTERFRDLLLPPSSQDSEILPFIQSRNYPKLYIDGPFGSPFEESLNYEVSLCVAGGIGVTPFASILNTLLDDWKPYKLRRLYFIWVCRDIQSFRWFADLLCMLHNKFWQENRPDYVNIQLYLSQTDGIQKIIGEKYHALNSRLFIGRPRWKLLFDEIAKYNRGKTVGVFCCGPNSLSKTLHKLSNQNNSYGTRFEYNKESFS
SMILES,z-score [1],composite z-score [2],z-score [3],z-score [4],z-score [5],z-score [6],z-score [7],z-score [8],z-score [9],z-score [10]
COc1ccc(O[C@H]2C=C[C@@H](c3ccccc3)O[C@@H]2COC(=O)CCC(C)=NOC(C)CN2CCCc3nc(C)c(C)cc32)cc1 (stereo not given in full),-0.343 (inactive),0.0004,8.59 (active),0.812 (inactive),0.54 (inactive),0.563 (inactive),-0.314,-2.38 (inactive),-0.643 (inactive),-1.35
CCCNC(=O)OC[C@H]1O[C@H](CCON=C(C)C)C=C[C@@H]1Oc1ccc(OC)cc1,-1.21 (inactive),0.209,0.683 (inactive),0.411 (inactive),-0.551 (inactive),0.367 (inactive),-0.131,-0.278 (inactive),0.389 (inactive),-0.533
C[C@@H](ON=C1[C@H]2CCn3c(=O)n(-c4ccccc4)c(=O)n3[C@H]2[C@H](O)[C@@H]2O[C@H]12)c1cn([C@@H]2COC[C@H]2O)nn1,-0.212 (inactive),-0.255,0.595 (inactive),0.277 (inactive),0.0251 (inactive),0.122 (inactive),-0.574,-0.183 (inactive),-0.242 (inactive),-0.461
CO[C@@H]1COC(=O)CC=C[C@@H](C)[C@H](OC)COC(=O)[C@@H](C)COC(=O)CC=C[C@H]1C,0.604 (inactive),-0.145,-0.52 (inactive),0.409 (inactive),-0.28 (inactive),0.377 (inactive),-0.0303,-0.387 (inactive),0.195 (inactive),0.479
CC1O[C@H]2C3=C(C(=O)[C@@H]4O[C@@H]4[C@H]3O)[C@@H]1C1[C@@H](C)OC=C3[C@H](O)C4O[C@@H]4C(=NOCc4ccccc4)[C@]312 (stereo not given in full),-0.259 (inactive),-0.184,1.3 (inactive),0.184 (inactive),0.0322 (inactive),0.0995 (inactive),-0.871,0.32 (inactive),0.584 (inactive),0.445
CON=C[C@@H](NS(=O)(=O)c1ccc(C)cc1)[C@H](C)C=CCC(=O)OC,-1.47 (inactive),-0.0984,0.553 (inactive),0.849 (inactive),-0.459 (inactive),0.539 (inactive),0.22,-0.153 (inactive),-0.345 (inactive),-0.415
CCCNC(=O)OC[C@H]1O[C@H](CCON=C(C)CCN2CCCc3nc(C)c(C)cc32)C=C[C@@H]1Oc1ccc(OC)cc1,0.794 (inactive),-0.0061,5.53 (inactive),0.722 (inactive),0.99 (inactive),0.318 (inactive),-0.546,-0.995 (inactive),0.166 (inactive),-1.14
O=C1[C@H]2[C@H]3[C@H](O)[C@H](O)CC(=NOC[C@@H](O)COCc4ccco4)[C@H]3CC[C@H]2C(=O)N1c1ccc(F)cc1F,-0.575 (inactive),0.153,1.12 (inactive),-0.479 (inactive),0.679 (inactive),-1.14 (inactive),1.69,-0.249 (inactive),0.498 (inactive),1.09
O=C1CCCC=C1C(O)CCOC(c1ccccc1)(c1ccccc1)c1ccccc1 (stereo not given),-1.03 (inactive),-0.0969,1.52 (inactive),-0.349 (inactive),-0.205 (inactive),-0.217 (inactive),-0.0632,1.69 (inactive),-1.48 (inactive),-0.832
CC(=O)Nc1ccc([C@@H]2N[C@H](C(=O)O)CC[C@H]2C)cc1,0.961 (inactive),-0.017,-0.188 (inactive),0.182 (inactive),-0.23 (inactive),-0.267 (inactive),0.699,-0.121 (inactive),0.195 (inactive),0.13
Cc1ccc(S(=O)(=O)N[C@H]2COC(=O)CC=C[C@H](C)[C@@H](NS(=O)(=O)c3ccc(C)cc3)COC(=O)CC=C[C@@H]2C)cc1,0.373 (inactive),-0.147,0.334 (inactive),0.283 (inactive),0.654 (inactive),0.441 (inactive),-1.01,0.152 (inactive),-1.92 (inactive),-1.01
C#CCCCON=C1C[C@@H](O)[C@@H](O)[C@@H]2[C@@H]3C(=O)N(CC)C(=O)[C@@H]3CC[C@@H]12,-0.229 (inactive),-0.243,0.299 (inactive),0.363 (inactive),-0.26 (inactive),-0.0637 (inactive),-0.595,0.275 (inactive),0.764 (inactive),-0.64
O=C1CCCC=C1C(CCc1ccccc1)OC(=O)c1ccc(Br)cc1 (stereo not given),-0.303 (inactive),0.16,10.6 (active),0.748 (inactive),-0.295 (inactive),-0.364 (inactive),0.307,1.36 (inactive),0.397 (inactive),-1.5
